VCAM1 TNFa pot: potentiators of TNFa-induced VCAM1 expression, primary screen, imaging, HUVEC, TNFa stimulus, immunofluorescence | HUVEC TNFa-stimulated VCAM-1 immunofluorescence, high-content imaging; scaled per plate to unstimulated/TNFa-only wells | 0.19% of 93,000 active | activation, % at 2 µM;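 active = activation above the screen mean plus 3 SD, with well images confirming the hit on visual review, cut at about 28% in these data, passing the limit was not always enough; inconclusive = activation above that limit but images do not confirm it; inactive = activation not above that limit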;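 also: signal is the number of cytoplasmic VCAM-1 stained grains per positive cell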
VCAM1 pot confirm: potentiators of TNFa-induced VCAM1 expression, confirmation, imaging, HUVEC, triplicate retest; shares compounds with VCAM1 TNFa pot; HUVEC TNFa-stimulated VCAM-1 immunofluorescence imaging; activation, % at 2 µM; 230 tested, under 10 active;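 active = activation above 30% in triplicate retests at 2 µM, then confirmed by visual review of the well images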;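 also: scaled per plate between unstimulated and TNFa-stimulated DMSO control wells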
Starred values were filed as active, the others as inactive; ? = inconclusive. Shown is part of a subset that was picked to be rich in hits.

SMILES | VCAM1 TNFa pot | others
C#CC1(O)CC(C)NCC1(C)CCC#N (stereo unspecified) | -10
Cc1nc2ccccc2n1CC(=O)NCc1ccccc1 | -8
COc1ccc2c(C)cc(SCC(=O)N3CCOCC3)nc2c1 | ? | VCAM1 pot confirm=-21
CS(=O)(=O)N(Cc1ccco1)Cc1ccccc1Cl | 2
CCc1ccc(OCC(=O)NCc2ccco2)c(Br)c1 | -7
CCn1c(SCC(=O)N2CCN(c3cccc(Cl)c3)CC2)nc2ccccc2c1=O | -96
O=C(Nc1ccc(N2CCCC2)c(Cl)c1)c1cccnc1 | 4
COC(=O)C(C)Sc1nc(-c2ccc(OC)cc2)nc2c1c(=O)n(C)c(=O)n2C (stereo unspecified) | 32
Cc1cc(C)c2c(n1)sc1c(N3CCN(CCO)CC3)ncnc12 | ? | VCAM1 pot confirm=-13
Cc1ccc2oc(-c3cccc(NC(=O)c4cc(-n5cnnc5)ccc4Cl)c3)nc2c1 | 0
O=C(CCCSc1nc2ccccc2s1)NC1=NCCS1 | -14
Cc1ccccc1Cn1nnc2c1C(=O)c1ccccc1C2=O | 46* | VCAM1 pot confirm=-13
CC(=O)Nc1ccc(S(=O)(=O)N2CCN(C(=O)c3cccnc3)CC2)cc1 | 6
CC(C)(C)S(=O)c1cccs1 (stereo unspecified) | 4
O=S(=O)(C/C(=C/CO)S(=O)(=O)c1ccccc1)c1ccccc1 | -86
CC(C)(C)C(=O)N1CCN(c2c(Cl)cccc2[N+](=O)[O-])CC1 | 3
COc1ccc(C2C=C(c3cccs3)Nc3nc(CCCO)nn32)cc1 (stereo unspecified) | -7
Cc1ccc(S(=O)(=O)CCc2nc3ccccc3s2)cc1C | 8
O=C(NCC1COc2ccccc2O1)c1cc2ccccc2o1 (stereo unspecified) | -16
C/C(Cl)=C/CN1C(=O)C2C3C=CC(C3)C2C1=O (stereo unspecified) | -13
O=C1O/C(=C/C(=O)N2CCOCC2)c2ccccc21 | 12
COc1ccc(C)cc1NS(=O)(=O)c1ccc(NS(=O)(=O)c2ccc(NC(C)=O)cc2)cc1 | 2
CCCCN(C)C(=O)C1CCC(=O)N(c2cc(OC)c(OC)c(OC)c2)C1c1ccc(OC)cc1 (stereo unspecified) | -1
O=C(Nc1ccc(-c2nc3ccccc3o2)cc1)c1ccc2c(c1)OCO2 | ? | VCAM1 pot confirm=-16
COc1ccc2oc(=O)c(C(C)=O)cc2c1 | 2
SMILES | VCAM1 TNFa pot | others
CN(C)N=Nc1ccc(S(=O)(=O)N2CCSC2C(=O)O)cc1 (stereo unspecified) | -12
CCOC(=O)c1c(N)sc(-c2ccccc2)c1C | 45* | VCAM1 pot confirm=-10
COc1ccc(NC(=O)CCC(=O)Nc2nnc(C(F)(F)F)s2)c(OC)c1 | -16
COCCNC(=O)C(c1ccccc1C)N(C(=O)Cn1nnc2ccccc21)c1cccnc1 (stereo unspecified) | -2
Cc1ccccc1OC(=O)n1c(=S)oc2cc(Cl)ccc21 | -7
Cc1ccc(Cc2nnc3n(-c4ccccc4)nc(C(=O)c4ccccc4)n3c2=O)cc1 | -17
Cc1cc(C(=O)OCC(=O)NC2CCCCC2)c(C)o1 | -16
Cn1c(SCC(=O)NC2CCCCC2)nnc1-c1cccc(N)c1 | -54
CCC(C)N1CCCCC1C(=O)Nc1c(C)cc(C)cc1C (stereo unspecified) | 17
CC1Cc2ccccc2N1C(=O)COc1nc2ccccc2nc1N1CCOCC1 (stereo unspecified) | -2
CCc1ccc(Nc2oc(C)cc(=O)c2C(C)=O)cc1 | -7
COc1ccc(C(=O)Nn2c(C)nnc2-n2nc(C)cc2C)cc1OC | 43* | VCAM1 pot confirm=-13
O=C(CN1C(=O)c2cccnc2C1=O)c1ccccc1 | 8
CC1(C)CC(=O)c2cnc(N3CCc4ccccc4C3)nc2C1 | 6
Cc1ccc(N=C(c2cccs2)N2CCOCC2)cc1 | -4
Cn1nc(C(F)(F)F)c(C(=O)Nc2ccc(F)cc2F)c1Sc1ccc(C(F)(F)F)cc1 | 6
O=C(NC1CC1)c1ccc(S(=O)(=O)NCC2CCCCC2)cc1 | -52
Cc1ccc(-n2c(N)c(C(=O)NCc3cccnc3)sc2=S)cc1 | -6
COC(=O)c1nn(-c2cccc(C(F)(F)F)c2)c(=O)cc1Sc1ccccn1 | -12
COc1ccc(C(=O)N2CCN(S(=O)(=O)c3ccccc3)CC2)c(OC)c1 | -8
CCSc1nc(O)c(Cc2ccccc2)c(=O)[nH]1 | 0
CCCCn1c(SCC(=O)c2ccc3c(c2)OCCO3)nnc1-c1ccco1 | -2
Cc1nccn1CC(O)COc1ccccc1 (stereo unspecified) | 8
N#Cc1c2c(c(=S)n(-c3ccccc3)c1N)CCCC2 | 83* | VCAM1 pot confirm=-8
c1ccc(-n2ncc3c(NCc4ccco4)ncnc32)cc1 | -6
SMILES | VCAM1 TNFa pot | others
CCOC(=O)c1ccc(NC(=O)CSc2nnc(C3CCCCC3)n2C)cc1 | 11
COc1ccc(NS(=O)(=O)c2ccc(C)c(C(=O)O)c2)cc1 | -7
COC(=O)NNC(=O)c1ccccc1C | 6
CC(=O)Oc1ccc2cc(-c3nc4ccccc4n3C)c(=O)oc2c1 | 48* | VCAM1 pot confirm=-15
CC(OC1=CC(=O)CCC1)C(=O)c1ccccc1 (stereo unspecified) | 4
COc1ccc(OC)c(-n2c(-c3cccc(O)c3)n[nH]c2=S)c1 | -7
O=C(N/N=C/c1ccccc1Cl)c1cccc(F)c1 | 56* | VCAM1 pot confirm=-12
O=C(COc1ccc2ccccc2c1Br)Nn1cnnc1 | -22
O=C(c1cnn2c1NC(c1ccco1)CC2C(F)(F)F)N1CCN(c2cccc(Cl)c2)CC1 (stereo unspecified) | -5
Cc1ccc(S(=O)(=O)NC(C)C(=O)Nc2ccc(C(N)=O)cc2)cc1 (stereo unspecified) | 0
CCOC(=O)CNC(=O)CSc1nc2sc(C)c(C)c2c(=O)n1C | -4
CCOC(=O)c1ccc(NC(=O)Cn2nnc(-c3ccccc3)n2)cc1 | -88
CCN(C1CCCCC1)S(=O)(=O)c1cn(C)c(=O)n(C)c1=O | -2
O=C1OCC(CO)(CO)N=C1NNc1ccccc1Cl | 6
O=C(CN1CCC(n2nnc3ccccc32)CC1)Nc1ccc2c(c1)CCC2 | ? | VCAM1 pot confirm=-14
CCCCP(=O)(CCCC)Cc1ccccc1O | -6
O=C(NCCN1CCOCC1)Nc1ccc(Cl)cc1Cl | 1
CCCn1c(SCC(=O)Nc2sc(C)c(C)c2C(=O)OCC)nc2c1c(=O)n(C)c(=O)n2C | 31* | VCAM1 pot confirm=-12
CCOc1cc(NC(=O)c2ccco2)c(OCC)cc1NC(=O)CCC(=O)NCc1cccnc1 | -100
COc1ccc(CNC(=O)COC(=O)C2=COCCO2)cc1 | -9
Brc1ccc(NCc2cccc3ccccc23)nc1 | 31* | VCAM1 pot confirm=-36
Cn1c(SCC(=O)Nc2ccccc2)nnc1-c1ccc(NC(=O)CCc2ccccc2)cc1 | 3
CCOc1ccccc1NC(=O)C1CC2CCCC(C1)C2=O (stereo unspecified) | -1
CCCSc1nnc(C(C)C)n1N | -4
O=C(COc1ccc(Br)cc1)Nc1ccc(-c2nnc(-c3ccco3)o2)cc1 | -2
Cn1c(SCCCC(=O)c2ccc(Br)cc2)nnc1-c1ccncc1 | -7
CCOC(=O)c1sc2nccc(N(C)C)c2c1N=CNOCc1c(F)cccc1Cl | -6
CCCCNC(=O)CSc1nc2ccccc2c(=O)n1Cc1ccc2c(c1)OCO2 | 0
